Results reported in PubChem BioAssay AID1159580 (chemical genetic matrix, 2015).
Out of some 5,500 compounds screened, about 2,000 (36%) were called active. About 18% were inconclusive and are not listed. Cut-off read from the data, not from the text of the source: active = normalized growth mostly below about 0.91 (no sharp cut-off); inconclusive = no clear call, values can overlap the other calls; inactive = mostly above about 0.92. This is one part of the list.

Assay: chemical genetic growth profiling, strain panel (AID 1159580);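 note: tested at 20 µM; growth read once vehicle control cultures reached saturation at 30 °C; 1 = growth at the plate median or of vehicle wells; lower values mean less growth of the strain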
Settings: growth OD

Measured: normalized growth

NC[C@@H]1O[C@H](O[C@@H]2[C@@H](CO)OC(O[C@@H]3[C@@H](O)[C@H](N)C[C@H](N)[C@H]3O[C@H]3O[C@H](CO)[C@@H](O)[C@H](O)[C@H]3N)[C@@H]2O)[C@H](N)[C@@H](O)[C@@H]1O (stereo partly drawn)
inactive: S. cerevisiae deletion strains, locus YJR043C, strain POL32, active compounds read low 0.936 | S. cerevisiae deletion strains, locus YJR066W, strain TOR1, active compounds read low 0.945 | S. cerevisiae deletion strains, locus YKL009W, strain mrt4, active compounds read low 0.982 | S. cerevisiae deletion strains, locus YKL068W, active compounds read low 0.993 | S. cerevisiae deletion strains, locus YKL085W, strain MDH1 (second series), active compounds read low 0.995 | S. cerevisiae deletion strains, locus YKL085W, strain MDH1, active compounds read low 0.995 | S. cerevisiae deletion strains, locus YKL160W, strain elf1, active compounds read low 0.996 | S. cerevisiae deletion strains, locus YKL190W, strain CNB1, active compounds read low 0.988 | S. cerevisiae deletion strains, locus YKR001C, strain vps1, active compounds read low 0.988 | S. cerevisiae deletion strains, locus YKR026C, strain gcn3, active compounds read low 0.992 | S. cerevisiae deletion strains, locus YKR091W, strain srl3, active compounds read low 0.989 | S. cerevisiae deletion strains, locus YLL001W, strain dnm1, active compounds read low 0.985 | S. cerevisiae deletion strains, locus YLL026W, active compounds read low 0.987 | S. cerevisiae deletion strains, locus YLL041C, strain sdh2, active compounds read low 0.993 | S. cerevisiae deletion strains, locus YLR027C, strain aat2, active compounds read low 0.987 | S. cerevisiae deletion strains, locus YLR039C, strain RIC1, active compounds read low 0.983 | S. cerevisiae deletion strains, locus YLR058C, strain SHM2, active compounds read low 0.978 | S. cerevisiae deletion strains, locus YLR102C, strain apc9, active compounds read low 0.989 | S. cerevisiae deletion strains, locus YLR113W, strain HOG1, active compounds read low 0.952 | S. cerevisiae deletion strains, locus YLR221C, strain rsa3, active compounds read low 0.991 | S. cerevisiae deletion strains, locus YLR258W, strain gsy2, active compounds read low 0.993 | S. cerevisiae deletion strains, locus YLR262C, strain YPT6 (second series), active compounds read low 1.01 | S. cerevisiae deletion strains, locus YLR262C, strain YPT6, active compounds read low 0.973 | S. cerevisiae deletion strains, locus YLR268W, strain sec22, active compounds read low 0.986 | S. cerevisiae deletion strains, locus YLR320W, strain mms22, active compounds read low 0.997 | S. cerevisiae deletion strains, locus YLR330W, strain CHS5, active compounds read low 0.998 | S. cerevisiae deletion strains, locus YLR342W, strain FKS1 (second series), active compounds read low 1.09 | S. cerevisiae deletion strains, locus YLR342W, strain FKS1, active compounds read low 0.992 | S. cerevisiae deletion strains, locus YLR357W, strain rsc2, active compounds read low 0.992 | S. cerevisiae deletion strains, locus YLR370C, strain arc18, active compounds read low 0.992 | S. cerevisiae deletion strains, locus YLR371W, strain rom2, active compounds read low 1 | S. cerevisiae deletion strains, locus YLR384C, strain iki3, active compounds read low 0.99 | S. cerevisiae deletion strains, locus YLR418C, strain cdc73, active compounds read low 1.01 | S. cerevisiae deletion strains, locus YML016C, strain PPZ1, active compounds read low 0.992 | S. cerevisiae deletion strains, locus YML032C, strain rad52, active compounds read low 0.98 | S. cerevisiae deletion strains, locus YML120C, strain ndi1, active compounds read low 0.988 | S. cerevisiae deletion strains, locus YML124C, strain tub3, active compounds read low 0.985 | S. cerevisiae deletion strains, locus YMR058W, strain fet3, active compounds read low 0.988 | S. cerevisiae deletion strains, locus YMR078C, strain ctf18, active compounds read low 0.989 | S. cerevisiae deletion strains, locus YMR125W, strain sto1, active compounds read low 0.998 | S. cerevisiae deletion strains, locus YMR129W, active compounds read low 0.998 | S. cerevisiae deletion strains, locus YMR205C, strain PFK2, active compounds read low 0.994 | S. cerevisiae deletion strains, locus YMR223W, strain ubp8, active compounds read low 1.01 | S. cerevisiae deletion strains, locus YMR231W, strain pep5, active compounds read low 1 | S. cerevisiae deletion strains, locus YMR307W, strain GAS1, active compounds read low 1.07 | S. cerevisiae deletion strains, locus YNL067W, strain RPL9B, active compounds read low 0.97 | S. cerevisiae deletion strains, locus YNL071W, strain lat1, active compounds read low 0.987 | S. cerevisiae deletion strains, locus YNL183C, strain NPR1, active compounds read low 0.939 | S. cerevisiae deletion strains, locus YNL209W, strain ssb2, active compounds read low 0.999 | S. cerevisiae deletion strains, locus YNL233W, strain BNI4, active compounds read low 0.995 | S. cerevisiae deletion strains, locus YNL248C, strain rpa49, active compounds read low 0.988 | S. cerevisiae deletion strains, locus YNL250W, strain rad50, active compounds read low 0.991 | S. cerevisiae deletion strains, locus YNL271C, strain bni1, active compounds read low 0.986 | S. cerevisiae deletion strains, locus YNL298W, strain CLA4, active compounds read low 0.989 | S. cerevisiae deletion strains, locus YNL307C, strain MCK1, active compounds read low 0.983 | S. cerevisiae deletion strains, locus YNL322C, strain KRE1 (second series), active compounds read low 0.989 | S. cerevisiae deletion strains, locus YNR049C, strain mso1, active compounds read low 0.993 | S. cerevisiae deletion strains, locus YNR052C, strain pop2, active compounds read low 0.998 | S. cerevisiae deletion strains, locus YOL006C, strain TOP1, active compounds read low 0.932 | S. cerevisiae deletion strains, locus YOL012C, strain htz1 1.06 | S. cerevisiae deletion strains, locus YOL147C, strain pex11, active compounds read low 1 | S. cerevisiae deletion strains, locus YOR001W, strain rrp6, active compounds read low 0.985 | S. cerevisiae deletion strains, locus YOR061W, strain CKA2, active compounds read low 0.973 | S. cerevisiae deletion strains, locus YOR069W, strain VPS5, active compounds read low 0.998 | S. cerevisiae deletion strains, locus YOR070C, strain gyp1, active compounds read low 0.995 | S. cerevisiae deletion strains, locus YOR080W, strain dia2, active compounds read low 0.989 | S. cerevisiae deletion strains, locus YOR083W, strain WHI5, active compounds read low 0.993 | S. cerevisiae deletion strains, locus YOR106W, strain vam3, active compounds read low 0.995 | S. cerevisiae deletion strains, locus YOR136W, strain idh2, active compounds read low 0.98 | S. cerevisiae deletion strains, locus YOR144C, strain elg1, active compounds read low 0.999 | S. cerevisiae deletion strains, locus YOR184W, strain ser1, active compounds read low 0.972 | S. cerevisiae deletion strains, locus YOR231W, strain MKK1, active compounds read low 0.965 | S. cerevisiae deletion strains, locus YOR265W, strain rbl2, active compounds read low 0.992 | S. cerevisiae deletion strains, locus YOR270C, strain vph1, active compounds read low 0.966 | S. cerevisiae deletion strains, locus YOR290C, strain snf2, active compounds read low 0.989 | S. cerevisiae deletion strains, locus YOR316C, strain cot1, active compounds read low 0.979 | S. cerevisiae deletion strains, locus YPL051W, strain arl3, active compounds read low 0.989 | S. cerevisiae deletion strains, locus YPL078C, strain atp4, active compounds read low 0.99 | S. cerevisiae deletion strains, locus YPL106C, strain sse1, active compounds read low 0.967 | S. cerevisiae deletion strains, locus YPL240C, strain hsp82, active compounds read low 0.997 | S. cerevisiae deletion strains, locus YPL241C, strain CIN2, active compounds read low 0.998 | S. cerevisiae deletion strains, locus YPL256C, strain CLN2, active compounds read low 0.968 | S. cerevisiae deletion strains, locus YPR119W, strain clb2, active compounds read low 0.99 | S. cerevisiae deletion strains, locus YPR141C, strain kar3, active compounds read low 0.988 | S. cerevisiae deletion strains, locus YPR163C, strain tif3, active compounds read low 0.998 | S. cerevisiae deletion strains, locus YPR167C, strain met16, active compounds read low 0.999 | S. cerevisiae deletion strains, strain wtn01, active compounds read low 1.02 | S. cerevisiae strains, strain wild type, active compounds read low 0.988
